For 10 compounds, outcome and AC50 results are on record in PubChem BioAssay (EPA / NIEHS).

Inconclusive results are not listed. The source made the active and inactive calls. How the source made its calls, unless noted: active means hit-call score of the fitted dose curve at least 0.9, where 1 is the maximum; inconclusive means response in the unintended direction; inactive means score below 0.9.

Test [1] in a line: ATG_TGFb_CIS: Attagene CIS-FACTORIAL HepG2 Assay for human Transforming Growth Factor (TGF) (AID 2282967; active means hit-call score of the fitted dose curve at least 0.9, where 1 is the maximum; inactive means score below 0.9). The conditions noted are these: HepG2 Attagene CIS TGFb reporter, mRNA transcription; actives raise or lower the signal. The method in brief: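 Bidirectional fitting relative to DMSO gave the endpoint. Underlying data: reporter mRNA from HepG2 cells carrying transiently transfected cis-regulated reporter constructs, harvested 24 h after dosing and analyzed by RT-PCR and capillary electrophoresis.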

Test [2] can be described thus: ATG_VDRE_CIS: Attagene CIS-FACTORIAL HepG2 Assay for human Vitamin D Receptor Element (VDRE) (AID 2282968; active means hit-call score of the fitted dose curve at least 0.9, where 1 is the maximum; inactive means score below 0.9). The note with it: HepG2 VDRE cis-reporter transcription, actives raise or lower the signal. The procedure, abridged:
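Transfected HepG2 reporter cells, chemical treatment 24 h. RNA isolated, cDNA amplified with reporter-specific primers, products analysed by capillary electrophoresis. Endpoint fitted in both directions versus DMSO.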

The target of test [3] is Estrogen receptor (Homo sapiens) (UniProt P03372). In words: ATG_ERa_TRANS: Attagene TRANS-FACTORIAL HepG2 Assay for human Estrogen Receptor alpha (ERa) (AID 2282970). The note with it: HepG2 Attagene TRANS ERa GAL4 reporter, mRNA. The method in brief:
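Reporter transcripts were measured 24 h after dosing by RT-PCR with fluorescent primer extension and capillary electrophoresis. The system is transiently transfected HepG2 expressing exogenous NR-Gal4 chimeras driving GAL4-UAS reporters; DMSO is the baseline.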

Test [4] concerns the target X-box-binding protein 1 (Homo sapiens) (UniProt P17861). As to the kind of experiment: ATG_Xbp1_CIS: Attagene CIS-FACTORIAL HepG2 Assay for human X-box Binding Protein 1 (XBP1) (AID 2282972; active means hit-call score of the fitted dose curve at least 0.9, where 1 is the maximum; inactive means score below 0.9). The note with it: HepG2 XBP1 cis-element reporter, Attagene multiplex; actives raise or lower the signal. The procedure, abridged:
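Human hepatoma HepG2, cis-element reporter system, 24 h treatment; mRNA quantified by RT-PCR/CE fluorescence; fit relative to DMSO.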

In test [5] the target is Androgen receptor (Homo sapiens) (UniProt P10275). In words: ATG_AR_TRANS: Attagene TRANS-FACTORIAL HepG2 Assay for human Androgen Receptor (AR) (AID 2282973). The note with it: HepG2 Attagene TRANS-FACTORIAL AR reporter transcription. The method in brief:
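Transcriptional activity of an exogenous AR–Gal4 fusion read as GAL4-UAS reporter transcript levels in transfected human HepG2 cells after 24 h dosing. Detection via RT-PCR, 6-FAM labelling, HpaI digest and capillary electrophoresis; increase over DMSO baseline.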

A short description of test [6]: ATG_M_19_TRANS: Attagene TRANS-FACTORIAL HepG2 Assay for M19 Transcription Factor (Internal Marker) (AID 2282974). The note with it: HepG2 Attagene TRANS-FACTORIAL M19 internal marker reporter. The procedure, abridged: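 24 h chemical exposure of transiently transfected HepG2 (MRTU library). RNA → oligo(dT) RT → PCR → 6-FAM labelling → HpaI cut → CE fluorescence. Positive-direction fit vs DMSO baseline; background internal-marker readout.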

Test [7] is described as follows: ATG_GAL4_TRANS: Attagene TRANS-FACTORIAL HepG2 Assay for GAL4 (Internal Marker) (AID 2282976). The note with it: HepG2 Attagene TRANS GAL4 internal marker reporter. The method in brief:
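In transfected human HepG2 liver cells dosed 24 h, GAL4 reporter mRNA serves as a baseline marker. Detection by RT-PCR with fluorescent capillary electrophoresis, activity fitted upward relative to DMSO.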

Test [8] deals with Bile acid receptor (Homo sapiens) (UniProt Q96RI1). As to the kind of experiment: ATG_FXR_TRANS: Attagene TRANS-FACTORIAL HepG2 Assay for Farnesoid X Receptor (FXR) (AID 2282979).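 Further: hits raise reporter mRNA above DMSO so AC50 marks FXR activation.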 The conditions noted are these: HepG2 Attagene TRANS FXR-GAL4 reporter transcription. The method in brief:
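Reporter transcripts from transfected HepG2 cells were measured 24 h after dosing, using RT-PCR with capillary electrophoresis of 6-FAM-labelled fragments. The read-out reflects activity of exogenous FXR-Gal4 chimera on GAL4-UAS units, with induction relative to DMSO.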

For test [9], the target named is Hepatocyte nuclear factor 4-alpha (Homo sapiens) (UniProt P41235). As to the kind of experiment: ATG_HNF4a_TRANS: Attagene TRANS-FACTORIAL HepG2 Assay for human Hepatocyte Nuclear Factor 4 alpha (HNF4a) (AID 2282982). The note with it: HepG2 HNF4a transactivation reporter, mRNA readout. The method in brief: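 Using HepG2 liver cells transfected with GAL4-UAS reporter units, chemical-induced mRNA increases were assessed after 24 hours. Fluorescent RT-PCR fragments were separated by capillary electrophoresis and compared with DMSO negative controls.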

Test [10] is described as follows: ATG_M_06_TRANS: Attagene TRANS-FACTORIAL HepG2 Assay for M06 Transcription Factor (Internal Marker) (AID 2282983). The note with it: HepG2 Attagene TRANS M06 internal marker reporter. The method in brief:
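Background-control reporter readout: after 24 h chemical exposure of transiently transfected HepG2 (GAL4-UAS reporter units), mRNA quantified by RT-PCR with fluorescent labeling and capillary electrophoresis. Gain-of-signal fitting against DMSO baseline.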

In test [11] the target is Transcriptional activator Myb (Homo sapiens) (UniProt P10242). As to the kind of experiment: ATG_Myb_CIS: Attagene CIS-FACTORIAL HepG2 Assay for human Myeloblastosis (Myb) Proto-Oncogene Transcription Factor (AID 2282986; active means hit-call score of the fitted dose curve at least 0.9, where 1 is the maximum; inactive means score below 0.9). The note with it: HepG2 Attagene CIS-FACTORIAL Myb reporter transcription; actives raise or lower the signal. The procedure, abridged:
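HepG2, transient MRTU transfection (cis-element promoters, endogenous TF activity), 24 h compound exposure. Readout: reporter mRNA via RT-PCR, 6-FAM labeling, HpaI digest, capillary electrophoresis. Gain/loss fit vs DMSO.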

The target of test [12] is Nuclear respiratory factor 1 (Homo sapiens) (UniProt Q16656). As to the kind of experiment: ATG_NRF1_CIS: Attagene CIS-FACTORIAL HepG2 Assay for human Nuclear Respiratory Factor 1 (NRF1) Orphan Gene (AID 2282987; active means hit-call score of the fitted dose curve at least 0.9, where 1 is the maximum; inactive means score below 0.9). The note with it: HepG2 NRF1 cis-element reporter, Attagene multiplex; actives raise or lower the signal. The method in brief: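 Endogenous NRF1-driven reporter transcription measured in transiently transfected human HepG2 liver cells. Readout: reporter mRNA by RT-PCR and capillary electrophoresis with fluorescence detection, 24 h post-dosing. Gain or loss of signal fitted relative to DMSO baseline.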

In test [13] the target is Steroid hormone receptor ERR1 (Homo sapiens) (UniProt P11474). In words: ATG_ERRa_TRANS: Attagene TRANS-FACTORIAL HepG2 Assay for human Estrogen-Related Receptor alpha (ERRa) (AID 2282971). The note with it: HepG2 Attagene TRANS reporter, ERRa transactivation. The procedure, abridged: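 Reporter transcripts from ERRa-Gal4 chimera activity measured in transiently transfected human HepG2 cells 24 hours after dosing, using RT-PCR with 6-FAM primer extension, HpaI digestion and capillary electrophoresis; DMSO is baseline.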

The target in test [14] is Estrogen-related receptor gamma (Homo sapiens) (UniProt P62508). In words: ATG_ERRg_TRANS: Attagene TRANS-FACTORIAL HepG2 Assay for human Estrogen-Related Receptor gamma (ERRg) (AID 2282977).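 Further: hits increase reporter signal over DMSO so potencies reflect activators.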 The note with it: HepG2 Attagene TRANS reporter, ERRg transactivation. The procedure, abridged: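 Exogenous NR-Gal4 chimera activity was assessed in HepG2 cells bearing transfected GAL4-UAS reporters. After 24 h dosing, total RNA underwent RT-PCR, fluorescent primer extension and HpaI digestion before capillary electrophoresis, with gain of signal scored against DMSO.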

Test [15] concerns the target Nuclear receptor subfamily 4 group A member 2 (Homo sapiens) (UniProt P43354). As to the kind of experiment: ATG_NURR1_TRANS: Attagene TRANS-FACTORIAL HepG2 Assay for human Nuclear Receptor Related Protein 1 (NURR1) (AID 2282985). The note with it: HepG2 Attagene TRANS reporter, mRNA readout. The procedure, abridged: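 Chimeric NR-Gal4 proteins were expressed in human HepG2 cells bearing GAL4-UAS reporter units, and induced reporter mRNA was quantified 24 h post-dosing by RT-PCR and capillary electrophoresis.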

The target of test [16] is Glucocorticoid receptor (Homo sapiens) (UniProt P04150). In words: ATG_GR_TRANS: Attagene TRANS-FACTORIAL HepG2 Assay for human Glucocorticoid Receptor (GR) (AID 2282978).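 Further: activators score as hits since higher reporter transcript over DMSO is fitted.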 The note with it: HepG2 Attagene TRANS GR reporter, mRNA transcription. The method in brief:
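Transient MRTU transfection of HepG2 (GAL4-UAS reporters, exogenous NR-GAL4 chimeras), 24 h dosing. Readout: reporter transcript via RT-PCR + capillary electrophoresis fluorescence. Positive direction vs DMSO baseline.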

Test [17] addresses Oxysterols receptor LXR-alpha (Homo sapiens) (UniProt Q13133). In words: ATG_LXRa_TRANS: Attagene TRANS-FACTORIAL HepG2 Assay for human Liver X Receptor alpha (LXRa) (AID 2282980). The conditions noted are these: HepG2 Attagene TRANS reporter, LXRa transactivation. The method in brief: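 Chemical-induced reporter mRNA measured by RT-PCR with fluorescent labelling and capillary electrophoresis after 24 h dosing of transiently transfected HepG2 cells expressing exogenous NR-Gal4 chimeras; increases scored against DMSO baseline.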

Test [18] in a line: ATG_M_32_TRANS: Attagene TRANS-FACTORIAL HepG2 Assay for M32 Transcription Factor (Internal Marker) (AID 2282984).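 Further: transcript level of a background control reporter unit measured by RT-PCR and capillary electrophoresis.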 The conditions noted are these: HepG2 Attagene TRANS M32 internal marker reporter. The method in brief:
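Fluorescence-detected mRNA induction, HepG2 liver cells, 24 h after dosing. Multiple GAL4-UAS reporter units introduced by transient transfection; background-control endpoint analysed for gain of signal against DMSO.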

The target in test [19] is Oxysterols receptor LXR-beta (Homo sapiens) (UniProt P55055). In words: ATG_LXRb_TRANS: Attagene TRANS-FACTORIAL HepG2 Assay for human Liver X Receptor beta (LXRb) (AID 2282981). The note with it: HepG2 Attagene TRANS GAL4-LXRb reporter, mRNA. The procedure, abridged:
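Liver-derived HepG2 cells transfected with Gal4-responsive reporters were dosed for 24 h. Activation was scored as rise in reporter mRNA, by RT-PCR and capillary electrophoresis, above DMSO baseline.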

Sequence of Bile acid receptor (Homo sapiens) (Q96RI1 whole entry, looked up, the tested form may be a part): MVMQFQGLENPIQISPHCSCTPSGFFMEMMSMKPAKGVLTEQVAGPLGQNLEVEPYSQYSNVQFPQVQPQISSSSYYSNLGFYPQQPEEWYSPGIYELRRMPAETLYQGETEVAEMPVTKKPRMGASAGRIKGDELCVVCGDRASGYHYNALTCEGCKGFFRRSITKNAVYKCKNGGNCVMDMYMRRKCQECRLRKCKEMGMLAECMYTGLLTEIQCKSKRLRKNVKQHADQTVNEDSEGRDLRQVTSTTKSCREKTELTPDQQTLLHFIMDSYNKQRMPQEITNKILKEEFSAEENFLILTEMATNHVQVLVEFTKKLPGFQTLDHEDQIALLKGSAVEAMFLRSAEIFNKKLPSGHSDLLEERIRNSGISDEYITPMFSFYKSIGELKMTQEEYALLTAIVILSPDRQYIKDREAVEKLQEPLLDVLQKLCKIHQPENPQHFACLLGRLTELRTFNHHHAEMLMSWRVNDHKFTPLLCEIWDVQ
Sequence of Oxysterols receptor LXR-alpha (Homo sapiens) (Q13133 whole entry, looked up, the tested form may be a part): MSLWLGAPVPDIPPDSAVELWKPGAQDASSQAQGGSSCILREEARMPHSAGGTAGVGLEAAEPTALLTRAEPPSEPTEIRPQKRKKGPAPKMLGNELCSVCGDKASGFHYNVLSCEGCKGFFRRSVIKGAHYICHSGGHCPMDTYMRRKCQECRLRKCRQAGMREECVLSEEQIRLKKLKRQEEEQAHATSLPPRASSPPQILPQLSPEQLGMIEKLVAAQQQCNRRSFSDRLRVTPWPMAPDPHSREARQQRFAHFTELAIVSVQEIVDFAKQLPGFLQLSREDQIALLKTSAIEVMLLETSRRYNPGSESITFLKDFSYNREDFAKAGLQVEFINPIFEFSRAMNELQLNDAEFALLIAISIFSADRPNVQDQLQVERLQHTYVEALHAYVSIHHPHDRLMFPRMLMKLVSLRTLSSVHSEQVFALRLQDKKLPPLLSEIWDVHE
Sequence of Nuclear respiratory factor 1 (Homo sapiens) (Q16656 whole entry, looked up): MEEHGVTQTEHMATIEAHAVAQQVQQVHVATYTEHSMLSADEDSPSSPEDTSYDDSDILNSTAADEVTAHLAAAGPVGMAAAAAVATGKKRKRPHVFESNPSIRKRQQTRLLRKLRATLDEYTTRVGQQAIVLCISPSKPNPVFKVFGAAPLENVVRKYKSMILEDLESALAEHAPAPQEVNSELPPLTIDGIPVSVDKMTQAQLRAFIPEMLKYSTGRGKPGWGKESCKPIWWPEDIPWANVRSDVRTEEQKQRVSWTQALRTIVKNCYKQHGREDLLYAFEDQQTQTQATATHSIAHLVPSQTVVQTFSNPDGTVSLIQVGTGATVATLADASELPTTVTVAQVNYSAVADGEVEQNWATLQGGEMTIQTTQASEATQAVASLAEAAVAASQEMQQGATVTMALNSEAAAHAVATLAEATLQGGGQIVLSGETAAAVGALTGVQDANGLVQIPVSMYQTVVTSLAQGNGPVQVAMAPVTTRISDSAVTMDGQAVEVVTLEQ
Sequence of X-box-binding protein 1 (Homo sapiens) (P17861 whole entry, looked up): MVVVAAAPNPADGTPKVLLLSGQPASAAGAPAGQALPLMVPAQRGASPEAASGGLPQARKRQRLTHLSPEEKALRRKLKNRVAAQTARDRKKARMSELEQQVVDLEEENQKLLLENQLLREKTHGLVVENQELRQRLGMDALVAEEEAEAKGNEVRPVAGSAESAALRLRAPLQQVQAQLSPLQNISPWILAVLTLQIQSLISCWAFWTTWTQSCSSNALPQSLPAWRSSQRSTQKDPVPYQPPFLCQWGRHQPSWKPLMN
Sequence of Estrogen receptor (Homo sapiens) (P03372 whole entry, looked up, the tested form may be a part): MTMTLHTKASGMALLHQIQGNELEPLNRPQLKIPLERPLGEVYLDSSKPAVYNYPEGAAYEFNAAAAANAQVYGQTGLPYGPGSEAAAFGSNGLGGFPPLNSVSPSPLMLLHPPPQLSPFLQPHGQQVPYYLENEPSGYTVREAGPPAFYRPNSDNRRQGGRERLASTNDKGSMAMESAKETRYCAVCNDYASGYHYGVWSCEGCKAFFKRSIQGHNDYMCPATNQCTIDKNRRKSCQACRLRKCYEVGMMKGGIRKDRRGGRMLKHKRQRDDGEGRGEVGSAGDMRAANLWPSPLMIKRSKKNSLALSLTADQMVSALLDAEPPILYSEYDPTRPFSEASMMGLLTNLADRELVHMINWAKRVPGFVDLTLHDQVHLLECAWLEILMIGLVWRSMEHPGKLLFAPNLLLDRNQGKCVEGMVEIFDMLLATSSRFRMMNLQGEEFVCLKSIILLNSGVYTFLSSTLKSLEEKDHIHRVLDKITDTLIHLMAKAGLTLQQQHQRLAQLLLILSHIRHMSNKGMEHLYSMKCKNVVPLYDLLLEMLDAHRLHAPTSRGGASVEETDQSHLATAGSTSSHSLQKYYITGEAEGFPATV
Sequence of Nuclear receptor subfamily 4 group A member 2 (Homo sapiens) (P43354 whole entry, looked up, the tested form may be a part): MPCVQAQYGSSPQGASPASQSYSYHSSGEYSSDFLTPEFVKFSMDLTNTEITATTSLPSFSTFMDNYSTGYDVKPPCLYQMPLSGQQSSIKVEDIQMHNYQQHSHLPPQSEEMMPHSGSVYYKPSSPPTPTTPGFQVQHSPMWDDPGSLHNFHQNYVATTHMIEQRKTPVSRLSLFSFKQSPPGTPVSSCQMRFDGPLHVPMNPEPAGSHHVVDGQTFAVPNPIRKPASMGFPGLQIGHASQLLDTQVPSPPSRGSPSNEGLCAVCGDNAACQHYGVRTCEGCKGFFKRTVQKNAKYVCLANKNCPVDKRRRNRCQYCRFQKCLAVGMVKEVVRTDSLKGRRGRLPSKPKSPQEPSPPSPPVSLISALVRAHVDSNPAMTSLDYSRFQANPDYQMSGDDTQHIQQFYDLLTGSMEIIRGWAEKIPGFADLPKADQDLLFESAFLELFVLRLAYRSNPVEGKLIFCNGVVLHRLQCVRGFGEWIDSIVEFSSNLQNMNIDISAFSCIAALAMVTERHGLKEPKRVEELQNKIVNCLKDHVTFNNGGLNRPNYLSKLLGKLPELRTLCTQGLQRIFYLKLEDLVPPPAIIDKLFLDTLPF
Sequence of Oxysterols receptor LXR-beta (Homo sapiens) (P55055 whole entry, looked up, the tested form may be a part): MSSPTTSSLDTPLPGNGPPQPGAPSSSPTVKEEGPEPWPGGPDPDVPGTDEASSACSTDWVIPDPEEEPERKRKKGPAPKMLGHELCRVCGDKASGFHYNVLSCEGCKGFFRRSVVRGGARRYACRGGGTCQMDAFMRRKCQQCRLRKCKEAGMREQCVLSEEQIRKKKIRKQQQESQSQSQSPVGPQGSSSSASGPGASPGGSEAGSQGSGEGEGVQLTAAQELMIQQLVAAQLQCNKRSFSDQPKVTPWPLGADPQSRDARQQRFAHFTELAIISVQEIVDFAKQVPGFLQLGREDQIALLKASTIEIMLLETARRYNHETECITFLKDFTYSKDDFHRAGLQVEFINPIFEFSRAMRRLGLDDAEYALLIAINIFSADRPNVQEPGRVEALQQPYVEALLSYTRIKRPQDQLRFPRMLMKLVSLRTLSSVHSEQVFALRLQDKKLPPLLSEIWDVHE
Sequence of Hepatocyte nuclear factor 4-alpha (Homo sapiens) (P41235 whole entry, looked up, the tested form may be a part): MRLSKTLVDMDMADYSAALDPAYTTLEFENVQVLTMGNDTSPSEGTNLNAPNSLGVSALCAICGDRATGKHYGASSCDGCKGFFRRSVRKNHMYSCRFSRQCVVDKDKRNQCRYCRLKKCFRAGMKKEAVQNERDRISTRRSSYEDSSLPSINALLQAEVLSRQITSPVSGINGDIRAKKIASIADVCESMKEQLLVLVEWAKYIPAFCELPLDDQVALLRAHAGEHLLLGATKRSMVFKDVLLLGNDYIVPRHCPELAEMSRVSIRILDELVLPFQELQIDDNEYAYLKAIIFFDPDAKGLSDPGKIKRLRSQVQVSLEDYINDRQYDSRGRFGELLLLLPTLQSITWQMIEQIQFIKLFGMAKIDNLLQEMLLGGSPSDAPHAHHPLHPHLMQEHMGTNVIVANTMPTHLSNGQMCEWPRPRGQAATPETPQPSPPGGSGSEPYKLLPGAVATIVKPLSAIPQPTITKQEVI
Sequence of Transcriptional activator Myb (Homo sapiens) (P10242 whole entry, looked up): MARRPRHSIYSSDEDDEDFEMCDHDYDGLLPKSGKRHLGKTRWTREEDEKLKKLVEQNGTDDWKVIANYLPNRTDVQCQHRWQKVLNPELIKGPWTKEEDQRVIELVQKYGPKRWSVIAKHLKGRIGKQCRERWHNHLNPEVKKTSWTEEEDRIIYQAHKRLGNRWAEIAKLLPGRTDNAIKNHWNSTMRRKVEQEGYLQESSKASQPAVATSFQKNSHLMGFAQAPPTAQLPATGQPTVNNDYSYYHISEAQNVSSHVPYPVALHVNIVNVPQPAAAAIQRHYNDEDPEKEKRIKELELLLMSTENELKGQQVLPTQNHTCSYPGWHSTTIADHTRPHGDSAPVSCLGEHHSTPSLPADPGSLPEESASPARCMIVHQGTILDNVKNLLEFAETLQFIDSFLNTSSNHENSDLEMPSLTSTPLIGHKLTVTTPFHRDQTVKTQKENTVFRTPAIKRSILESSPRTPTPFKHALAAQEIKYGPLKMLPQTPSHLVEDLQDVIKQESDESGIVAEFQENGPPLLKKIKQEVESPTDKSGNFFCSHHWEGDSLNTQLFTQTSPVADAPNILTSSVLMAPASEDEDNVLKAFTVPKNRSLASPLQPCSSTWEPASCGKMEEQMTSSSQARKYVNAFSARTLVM
Sequence of Estrogen-related receptor gamma (Homo sapiens) (P62508 whole entry, looked up, the tested form may be a part): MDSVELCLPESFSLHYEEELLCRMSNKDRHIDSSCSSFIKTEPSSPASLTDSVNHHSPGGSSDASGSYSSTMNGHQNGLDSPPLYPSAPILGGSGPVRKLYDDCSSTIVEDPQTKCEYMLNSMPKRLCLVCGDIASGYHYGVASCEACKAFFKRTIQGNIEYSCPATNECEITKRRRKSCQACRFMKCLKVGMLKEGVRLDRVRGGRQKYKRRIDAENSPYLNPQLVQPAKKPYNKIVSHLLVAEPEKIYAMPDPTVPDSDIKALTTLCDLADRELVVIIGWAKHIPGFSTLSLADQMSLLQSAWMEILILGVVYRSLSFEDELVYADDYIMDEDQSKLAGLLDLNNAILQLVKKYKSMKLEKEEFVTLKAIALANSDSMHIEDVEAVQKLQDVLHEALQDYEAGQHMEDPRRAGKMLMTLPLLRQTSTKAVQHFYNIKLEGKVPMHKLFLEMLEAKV

On to `OC(c1ccc(Cl)cc1)(c1ccc(Cl)cc1)c1cccnc1`, for which the call in test [1], in test [2], in [3], in test [4], in [5] and in test [6] was inactive. In addition, the outcome in test [7], in test [8], in [9], in [10], in test [11] and in test [12] was inactive.

Turning to `CCOc1ccc(N)cc1`, the call in [1], in [2], in test [3], in test [13], in test [4] and in test [6] was inactive. The compound was called inactive in test [14], in [9], in test [15], in test [11] and in test [12].

Consider `CCOC(=O)OC1=C(c2cc(C)ccc2C)C(=O)NC12CCC(OC)CC2` (stereo unspecified), for which the call in test [1], in [2], in test [3], in test [4], in [16] and in [8] was inactive. The compound was classed as inactive in [17], in test [9], in test [10], in test [18], in [15] and in test [11]. Besides, the call in [12] was inactive.

As to `C[N+](C)(C)Cc1ccccc1`, the result in test [1], in test [2], in [3], in test [4], in test [6] and in test [7] was inactive. Further, the compound was classed as inactive in test [8], in test [17], in [9], in test [18], in [11] and in [12].

Turning to `O=C(CCl)Nc1ccccc1`, the outcome in [1], in test [3], in test [5], in [17], in [19] and in test [9] was inactive. Also, the outcome in [10], in test [18] and in [15] was inactive. In addition, the AC50 in test [2] was 43.7 µM (active); in test [4], 22 µM (active); in test [11], 100 µM (active); in test [12], 35.2 µM (active).

Turning to `O=[N+]([O-])c1ccc(Nc2ccccc2)cc1`, the compound was classed as inactive in test [1], in [3], in test [4], in test [14], in test [16] and in test [8]. Moreover, the outcome in test [19], in [9], in test [10], in test [15], in [11] and in test [12] was inactive. In [2], the AC50 was 19.2 µM (active).

For the compound `C=C(C)[C@@H]1CC=C(C=O)CC1`, the compound was classed as inactive in test [1], in test [2], in test [3], in test [13], in test [4] and in [8]. In addition, the call in [17], in [10], in test [11] and in [12] was inactive.

Take `O=C(NC(=O)c1c(F)cccc1F)Nc1cc(Cl)c(OC(F)(F)C(F)C(F)(F)F)cc1Cl` (stereo unspecified): the call in [1], in test [2], in test [3], in test [4], in [17] and in test [9] was inactive. The compound was called inactive in test [10], in test [18], in test [11] and in [12]. Also, the concentration at half-maximal activity (AC50) in test [19] was 49.9 µM (active).

Take `C=CCc1ccccc1O`: the compound was called inactive in test [1], in [2], in test [4], in test [6], in test [7] and in test [14]. Moreover, the outcome in test [8], in test [9], in test [10], in test [18], in [11] and in test [12] was inactive. Moreover, the AC50 in test [3] is 48.6 µM (active).

As for `CCCCN(CCCC)C(=S)[S-].CCCCN(CCCC)C(=S)[S-].[Ni+2]`, the compound was called inactive in test [1], in [2], in [3], in [4], in [6] and in test [7]. Besides, the result in [17], in test [19], in test [9], in test [10], in test [18] and in [11] was inactive. Also, the result in [12] was inactive.

For orientation: AC50 means the midpoint of the concentration-response curve, whichever way the signal moves.
